Data on 7 sequences can be found in article PMC7862700, “An all-to-all approach to the identification of sequence-specific readers for epigenetic DNA modifications on cytosine”.

Experiment in all cases: DAPPL (digital affinity profiling via proximity ligation, sequencing); 10 mM Tris-HCl pH 7.5, 50 mM NaCl, 1 mM DTT, 4% glycerol, room temperature, 30 min; GST-TFs on glutathione beads, 16-mer random dsDNA library, 0.1% formaldehyde crosslink after washing; high values mean tight binding
Holding throughout (conditions): protein: recombinant; tags: N-terminal GST; dsDNA, one strand shown

For assay [1], the target named is T1, FLI1 (Homo sapiens, UniProt Q01543 1-452).
T1 sequence: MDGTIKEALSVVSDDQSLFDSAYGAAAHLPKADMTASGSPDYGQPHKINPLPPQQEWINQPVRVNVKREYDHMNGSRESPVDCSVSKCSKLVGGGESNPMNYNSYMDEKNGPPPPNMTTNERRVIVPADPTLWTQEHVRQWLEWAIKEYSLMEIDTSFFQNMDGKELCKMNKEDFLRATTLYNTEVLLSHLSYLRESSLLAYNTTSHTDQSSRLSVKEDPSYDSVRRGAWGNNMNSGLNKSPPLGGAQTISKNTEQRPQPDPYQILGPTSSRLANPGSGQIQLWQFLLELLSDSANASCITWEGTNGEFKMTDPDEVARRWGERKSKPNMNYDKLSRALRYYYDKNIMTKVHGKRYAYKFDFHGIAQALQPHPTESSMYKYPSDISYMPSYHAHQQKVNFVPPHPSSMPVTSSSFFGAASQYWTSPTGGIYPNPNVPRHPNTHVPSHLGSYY
The procedure, abridged:
(§1)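 Binding signal is given per hexamer as its read frequency for a factor divided by its frequency in the tag-only sample. GST-fused human transcription factors were expressed in yeast, captured on glutathione beads, barcoded with DNA and pooled with that sample, then incubated with 200 nmole of a 16-mer random double-stranded DNA library in Tris/NaCl/DTT/glycerol buffer for 30 min at room temperature. The pools were then washed, crosslinked, proximity-ligated, amplified by PCR and sequenced on an Illumina NextSeq500.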

Assay [2] concerns the target T2, ELK1 (Homo sapiens, UniProt P19419 1-428).
T2 sequence: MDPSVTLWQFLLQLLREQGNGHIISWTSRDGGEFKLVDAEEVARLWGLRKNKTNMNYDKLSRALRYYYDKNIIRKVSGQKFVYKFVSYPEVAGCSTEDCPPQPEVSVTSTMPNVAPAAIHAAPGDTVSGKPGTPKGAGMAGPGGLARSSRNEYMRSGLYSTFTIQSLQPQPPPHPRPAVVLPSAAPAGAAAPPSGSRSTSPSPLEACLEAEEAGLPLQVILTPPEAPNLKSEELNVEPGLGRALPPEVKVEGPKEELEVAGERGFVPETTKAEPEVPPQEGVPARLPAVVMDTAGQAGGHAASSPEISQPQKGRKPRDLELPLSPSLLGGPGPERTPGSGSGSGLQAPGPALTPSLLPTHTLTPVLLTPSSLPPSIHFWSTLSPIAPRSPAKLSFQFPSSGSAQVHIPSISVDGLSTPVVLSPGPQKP
The gist of the method:
as §1

Assay [3] deals with T3, GABPA (Homo sapiens, UniProt Q06546 1-454).
T3 sequence: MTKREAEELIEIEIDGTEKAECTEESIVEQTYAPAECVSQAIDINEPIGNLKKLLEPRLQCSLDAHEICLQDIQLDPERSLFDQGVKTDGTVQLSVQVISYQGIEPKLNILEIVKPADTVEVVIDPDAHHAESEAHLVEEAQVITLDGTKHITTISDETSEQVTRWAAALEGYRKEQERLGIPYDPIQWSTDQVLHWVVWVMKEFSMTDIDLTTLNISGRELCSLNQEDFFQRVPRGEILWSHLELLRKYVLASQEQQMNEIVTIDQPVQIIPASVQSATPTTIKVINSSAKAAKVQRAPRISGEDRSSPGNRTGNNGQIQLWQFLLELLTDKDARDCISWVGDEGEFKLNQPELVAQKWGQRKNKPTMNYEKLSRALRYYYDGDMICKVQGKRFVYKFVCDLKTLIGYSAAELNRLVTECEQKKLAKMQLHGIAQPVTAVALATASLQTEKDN
The procedure, abridged: as §1

Assay [4] addresses T4, ERG (Homo sapiens, UniProt P11308 1-479).
T4 sequence: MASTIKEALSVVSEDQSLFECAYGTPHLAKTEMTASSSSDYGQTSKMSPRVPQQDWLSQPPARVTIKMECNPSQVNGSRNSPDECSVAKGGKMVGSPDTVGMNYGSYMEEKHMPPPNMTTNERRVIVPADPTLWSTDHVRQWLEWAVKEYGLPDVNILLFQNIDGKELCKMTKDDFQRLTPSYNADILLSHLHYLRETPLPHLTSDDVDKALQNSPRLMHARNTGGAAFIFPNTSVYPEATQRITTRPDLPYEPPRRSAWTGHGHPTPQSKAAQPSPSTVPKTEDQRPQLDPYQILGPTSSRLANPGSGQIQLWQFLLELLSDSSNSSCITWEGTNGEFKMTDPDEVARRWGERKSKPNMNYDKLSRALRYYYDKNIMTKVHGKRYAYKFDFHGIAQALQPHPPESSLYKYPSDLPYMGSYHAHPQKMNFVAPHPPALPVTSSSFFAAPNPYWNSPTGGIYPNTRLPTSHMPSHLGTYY
The procedure, abridged:
as §1

The target in assay [5] is ELF1 (Homo sapiens, UniProt P32519 1-619). The procedure, abridged: as §1
Chain of ELF1 (P32519 whole entry): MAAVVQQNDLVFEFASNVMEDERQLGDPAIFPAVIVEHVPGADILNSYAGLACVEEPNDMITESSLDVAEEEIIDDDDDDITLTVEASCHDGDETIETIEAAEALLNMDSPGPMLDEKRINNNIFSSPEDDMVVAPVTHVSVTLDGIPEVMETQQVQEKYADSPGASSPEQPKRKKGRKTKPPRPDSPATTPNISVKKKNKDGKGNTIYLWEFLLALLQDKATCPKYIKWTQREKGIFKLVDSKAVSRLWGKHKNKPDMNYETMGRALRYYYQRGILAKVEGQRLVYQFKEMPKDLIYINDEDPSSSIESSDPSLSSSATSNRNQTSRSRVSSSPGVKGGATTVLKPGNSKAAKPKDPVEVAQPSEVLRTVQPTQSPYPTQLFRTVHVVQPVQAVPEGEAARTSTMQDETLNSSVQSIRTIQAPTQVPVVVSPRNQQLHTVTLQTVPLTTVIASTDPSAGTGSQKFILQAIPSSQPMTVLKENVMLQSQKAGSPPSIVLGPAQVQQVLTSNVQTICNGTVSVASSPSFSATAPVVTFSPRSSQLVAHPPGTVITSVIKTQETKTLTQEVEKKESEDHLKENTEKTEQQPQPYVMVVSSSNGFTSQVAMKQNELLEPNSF
The target of assay [6] is T5, EHF (Homo sapiens, UniProt Q9NZC4 1-300).
T5 sequence: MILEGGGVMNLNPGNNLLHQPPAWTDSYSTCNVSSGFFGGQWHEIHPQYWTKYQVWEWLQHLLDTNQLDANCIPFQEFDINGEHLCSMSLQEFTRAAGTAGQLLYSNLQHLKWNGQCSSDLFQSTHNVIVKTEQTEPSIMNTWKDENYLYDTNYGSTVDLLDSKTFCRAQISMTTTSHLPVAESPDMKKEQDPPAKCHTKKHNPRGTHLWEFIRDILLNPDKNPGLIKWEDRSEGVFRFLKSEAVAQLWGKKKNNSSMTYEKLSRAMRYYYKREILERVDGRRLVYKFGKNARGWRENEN
The procedure, abridged: as §1

For assay [7], the target named is SPI1 (Homo sapiens, UniProt P17947 1-270). The procedure, abridged:
as §1

In assay [8] the target is SPIB (Homo sapiens, UniProt Q01892 1-262). The gist of the method: as §1
Chain of SPIB (Q01892 whole entry): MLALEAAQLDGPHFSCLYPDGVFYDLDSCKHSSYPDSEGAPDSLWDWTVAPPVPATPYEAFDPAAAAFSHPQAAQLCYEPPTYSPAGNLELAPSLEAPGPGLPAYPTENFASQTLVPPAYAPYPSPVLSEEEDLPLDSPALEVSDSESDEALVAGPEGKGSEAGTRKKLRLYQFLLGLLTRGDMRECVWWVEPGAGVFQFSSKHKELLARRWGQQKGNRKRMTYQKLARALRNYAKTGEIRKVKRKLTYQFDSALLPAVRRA
The target in assay [9] is T6, ELK3 (Homo sapiens, UniProt P41970 1-407).
T6 sequence: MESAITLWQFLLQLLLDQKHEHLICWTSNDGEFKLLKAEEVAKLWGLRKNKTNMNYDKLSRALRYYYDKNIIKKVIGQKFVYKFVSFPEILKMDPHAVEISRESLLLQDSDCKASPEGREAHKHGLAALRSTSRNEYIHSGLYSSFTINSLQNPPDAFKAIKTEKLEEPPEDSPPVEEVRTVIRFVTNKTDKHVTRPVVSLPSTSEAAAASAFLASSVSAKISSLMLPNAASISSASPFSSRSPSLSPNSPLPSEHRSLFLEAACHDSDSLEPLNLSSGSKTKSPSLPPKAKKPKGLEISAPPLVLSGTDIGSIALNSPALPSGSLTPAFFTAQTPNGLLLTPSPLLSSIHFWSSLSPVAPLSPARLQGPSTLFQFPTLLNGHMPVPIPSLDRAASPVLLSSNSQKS
The gist of the method: as §1

Take TAAGTA: the binding signal in [1] was 1.21 fold enrichment (6-mer frequency, TF over GST control); in [2], 1.26 fold enrichment (6-mer frequency, TF over GST control); in assay [3], 1.28 fold enrichment (6-mer frequency, TF over GST control); in assay [4], 1.22 fold enrichment (6-mer frequency, TF over GST control); in assay [5] it was 1.24 fold enrichment (6-mer frequency, TF over GST control); in [6], 1.19 fold enrichment (6-mer frequency, TF over GST control). In addition, the binding signal in assay [7] was 1.16 fold enrichment (6-mer frequency, TF over GST control); in assay [8] it was 1.22 fold enrichment (6-mer frequency, TF over GST control); in [9], 1.22 fold enrichment (6-mer frequency, TF over GST control).

CTAACT: the binding signal in [1] was 1.36 fold enrichment (6-mer frequency, TF over GST control); in assay [2], 1.35 fold enrichment (6-mer frequency, TF over GST control); in assay [3], 1.36 fold enrichment (6-mer frequency, TF over GST control); in [4] it was 1.37 fold enrichment (6-mer frequency, TF over GST control); in assay [5] it was 1.37 fold enrichment (6-mer frequency, TF over GST control); in assay [6], 1.25 fold enrichment (6-mer frequency, TF over GST control). Moreover, the binding signal in assay [7] was 1.36 fold enrichment (6-mer frequency, TF over GST control); in assay [8], 1.35 fold enrichment (6-mer frequency, TF over GST control); in [9], 1.29 fold enrichment (6-mer frequency, TF over GST control).

Take TCAACC: the binding signal was 1.23 fold enrichment (6-mer frequency, TF over GST control) in assay [1]; 1.24 fold enrichment (6-mer frequency, TF over GST control) in assay [2]; 1.22 fold enrichment (6-mer frequency, TF over GST control) in assay [3]; 1.14 fold enrichment (6-mer frequency, TF over GST control) in assay [4]; 1.16 fold enrichment (6-mer frequency, TF over GST control) in [5]; 1.15 fold enrichment (6-mer frequency, TF over GST control) in [6]. Moreover, the binding signal in [7] is 1.16 fold enrichment (6-mer frequency, TF over GST control); in assay [8], 1.17 fold enrichment (6-mer frequency, TF over GST control); in [9], 1.32 fold enrichment (6-mer frequency, TF over GST control).

With TCCTGT, the binding signal in [1] is 1.8 fold enrichment (6-mer frequency, TF over GST control); in assay [2], 1.72 fold enrichment (6-mer frequency, TF over GST control); in [3] it was 1.69 fold enrichment (6-mer frequency, TF over GST control); in assay [4], 1.94 fold enrichment (6-mer frequency, TF over GST control); in [5], 1.71 fold enrichment (6-mer frequency, TF over GST control); in assay [6] it was 1.67 fold enrichment (6-mer frequency, TF over GST control). Moreover, the binding signal is 1.99 fold enrichment (6-mer frequency, TF over GST control) in [7]; 1.88 fold enrichment (6-mer frequency, TF over GST control) in assay [8]; 1.88 fold enrichment (6-mer frequency, TF over GST control) in [9].

Turning to ATTACA, the binding signal was 1.14 fold enrichment (6-mer frequency, TF over GST control) in [1]; 1.13 fold enrichment (6-mer frequency, TF over GST control) in [2]; 1.06 fold enrichment (6-mer frequency, TF over GST control) in assay [3]; 1.12 fold enrichment (6-mer frequency, TF over GST control) in assay [4]; 1.1 fold enrichment (6-mer frequency, TF over GST control) in assay [5]; 1.12 fold enrichment (6-mer frequency, TF over GST control) in [6]. Besides, the binding signal in assay [7] is 1.08 fold enrichment (6-mer frequency, TF over GST control); in assay [8] it was 1.15 fold enrichment (6-mer frequency, TF over GST control); in [9], 1.11 fold enrichment (6-mer frequency, TF over GST control).

For TAATAG, the binding signal in assay [1] was 1.24 fold enrichment (6-mer frequency, TF over GST control); in [2], 1.15 fold enrichment (6-mer frequency, TF over GST control); in assay [3] it was 1.09 fold enrichment (6-mer frequency, TF over GST control); in assay [4] it was 1.11 fold enrichment (6-mer frequency, TF over GST control); in assay [5], 1.2 fold enrichment (6-mer frequency, TF over GST control); in assay [6], 1.25 fold enrichment (6-mer frequency, TF over GST control). Also, the binding signal was 1.2 fold enrichment (6-mer frequency, TF over GST control) in [7]; 1.29 fold enrichment (6-mer frequency, TF over GST control) in [8]; 1.06 fold enrichment (6-mer frequency, TF over GST control) in [9].

For CTCTAC, the binding signal in assay [1] was 1.51 fold enrichment (6-mer frequency, TF over GST control); in assay [2], 1.51 fold enrichment (6-mer frequency, TF over GST control); in assay [3], 1.56 fold enrichment (6-mer frequency, TF over GST control); in assay [4], 1.6 fold enrichment (6-mer frequency, TF over GST control); in assay [5] it was 1.59 fold enrichment (6-mer frequency, TF over GST control); in assay [6], 1.54 fold enrichment (6-mer frequency, TF over GST control). The binding signal in assay [7] is 1.45 fold enrichment (6-mer frequency, TF over GST control); in assay [8], 1.63 fold enrichment (6-mer frequency, TF over GST control); in assay [9] it was 1.27 fold enrichment (6-mer frequency, TF over GST control).
